Assay [1] can be described thus: ATG_RORE_CIS: Attagene CIS-FACTORIAL HepG2 Assay for human RAR-related Orphan Receptor Element (RORE) (AID 2282959). The following applies: HepG2 Attagene cis-factorial RORE reporter, mRNA; actives raise or lower the signal. In short, it runs like this: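 Transfect HepG2 with MRTUs; treat 24 h; extract RNA; RT with oligo(dT); PCR with reporter-specific primers; 6-FAM primer extension; HpaI digest 2 h at 37 C; capillary electrophoresis. Fit vs DMSO, bidirectional.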

Assay [2] in a line: ATG_Sox_CIS: Attagene CIS-FACTORIAL HepG2 Assay for human SRY-box transcription factor (SOX) (AID 2282960). The settings on record: HepG2 Attagene cis-factorial SOX reporter, mRNA; actives raise or lower the signal. In short, it runs like this:
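Fluorescence-labelled cDNA fragments from reporter transcripts, sized by CE, give the signal. Cells: HepG2, transiently transfected with cis-regulated reporter units. Exposure 24 h; DMSO negative control; bidirectional curve fitting.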

In assay [3] the target is Transcription factor Sp1 (Homo sapiens) (UniProt P08047). Briefly: ATG_Sp1_CIS: Attagene CIS-FACTORIAL HepG2 Assay for human Specificity Protein 1 (Sp1) (AID 2282961). The following applies: HepG2 Sp1 cis-reporter transcription, actives raise or lower the signal. The procedure, abridged: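 Chemicals are dosed onto HepG2 cells transfected with multiple cis-promoter reporter constructs, and after 24 h reporter RNA is reverse-transcribed, PCR-amplified and resolved by capillary electrophoresis for fluorescence quantitation; activity is scored up or down against DMSO.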

A short description of assay [4]: ATG_SREBP_CIS: Attagene CIS-FACTORIAL HepG2 Assay for human Sterol Regulatory Element Binding (SREBP) (AID 2282962). The following applies: HepG2 Attagene cis-factorial SREBP reporter, mRNA; actives raise or lower the signal. In short, it runs like this:
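Endogenous SREBP activity read as cis-element-driven reporter transcript in transiently transfected HepG2, 24 h post-dosing; quantified via RT-PCR plus capillary electrophoresis of fluorescent fragments. Gain or loss of signal fitted relative to DMSO baseline.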

Assay [5] addresses Signal transducer and activator of transcription 3 (Homo sapiens) (UniProt P40763). Briefly: ATG_STAT3_CIS: Attagene CIS-FACTORIAL HepG2 Assay for human Signal Transducer and Activator of Transcription 3 (STAT3) (AID 2282963). The settings on record: HepG2, Attagene cis-factorial STAT3 reporter transcription; actives raise or lower the signal. In short, it runs like this: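 Readout: fluorescent reporter mRNA fragments resolved by capillary electrophoresis. Setup: HepG2 transfected with MRTUs reporting endogenous transcription-factor activity, dosed 24 h. Gain or loss of signal fitted bidirectionally against DMSO control.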

Assay [6] can be described thus: ATG_TA_CIS: Attagene CIS-FACTORIAL HepG2 Assay for human TA Basal Promoter (AID 2282964). The following applies: HepG2 Attagene CIS-factorial TA basal promoter reporter; actives raise or lower the signal. The procedure, abridged:
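Steps: transfect HepG2 with MRTUs; dose 24 h; isolate RNA, DNase-treat, reverse-transcribe; PCR and FAM-label reporter cDNA; digest with HpaI 2h at 37 C; run capillary electrophoresis. Activity fitted both directions against DMSO.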

Assay [7] in a line: ATG_TCF_b_cat_CIS: Attagene CIS-FACTORIAL HepG2 Assay for human T-Cell-Factor with beta-catenin (TCF/b-cat) (AID 2282965). The following applies: HepG2 TCF/beta-catenin cis-reporter transcription, actives raise or lower the signal. In short, it runs like this: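 Cells of the HepG2 line carry transiently transfected reporter units whose promoters respond to endogenous factors. Twenty-four hours post-dosing, reporter mRNA induction is measured by fluorescent RT-PCR and capillary electrophoresis, with DMSO as baseline.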

Assay [8] in a line: ATG_TAL_CIS: Attagene CIS-FACTORIAL HepG2 Assay for human TAL Basal Promoter (AID 2282966).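 Further: background control endpoint measuring basal TAL promoter reporter mRNA not a specific factor.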 The settings on record: HepG2 Attagene cis-factorial TAL promoter reporter; actives raise or lower the signal. In short, it runs like this:
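Human hepatoma HepG2 cells, transfected with promoter-regulated reporter units, were treated 24 h. Reporter transcript levels, measured through RT-PCR and capillary electrophoresis, were fitted for gain or loss relative to DMSO.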

Assay [9] is described as follows: ATG_TGFb_CIS: Attagene CIS-FACTORIAL HepG2 Assay for human Transforming Growth Factor (TGF) (AID 2282967). The following applies: HepG2 Attagene CIS TGFb reporter, mRNA transcription; actives raise or lower the signal. In short, it runs like this: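 Cells were dosed for 24 hours, after which total RNA was reverse-transcribed and reporter sequences amplified, labeled and sized by capillary electrophoresis. Activity was fitted in both directions against DMSO.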

Assay [10] in a line: ATG_VDRE_CIS: Attagene CIS-FACTORIAL HepG2 Assay for human Vitamin D Receptor Element (VDRE) (AID 2282968). The following applies: HepG2 VDRE cis-reporter transcription, actives raise or lower the signal. In short, it runs like this: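 Transient MRTU transfection of HepG2, 24 h compound exposure. Readout: reporter transcripts via RT-PCR and capillary electrophoresis, fluorescence. Bidirectional fit vs DMSO.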

Assay [11] has as its target Glucocorticoid receptor (Homo sapiens) (UniProt P04150). Description: ATG_GR_TRANS: Attagene TRANS-FACTORIAL HepG2 Assay for human Glucocorticoid Receptor (GR) (AID 2282978; active means hit-call score of the fitted dose curve at least 0.9, where 1 is the maximum;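 further: activators score as hits since higher reporter transcript over DMSO is fitted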). The following applies: HepG2 Attagene TRANS GR reporter, mRNA transcription. The procedure, abridged:
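Transiently transfected HepG2 cells express chimeric NR-GAL4 proteins acting on GAL4-UAS reporter units. Compounds are applied for 24 h. mRNA induction over DMSO is measured by capillary electrophoresis.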

The target of assay [12] is Bile acid receptor (Homo sapiens) (UniProt Q96RI1). Description: ATG_FXR_TRANS: Attagene TRANS-FACTORIAL HepG2 Assay for Farnesoid X Receptor (FXR) (AID 2282979; active means hit-call score of the fitted dose curve at least 0.9, where 1 is the maximum;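 further: hits raise reporter mRNA above DMSO so AC50 marks FXR activation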). The settings on record: HepG2 Attagene TRANS FXR-GAL4 reporter transcription. In short, it runs like this:
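After 24 h chemical treatment of transfected HepG2 cells, GAL4-UAS reporter transcripts driven by an exogenous FXR-GAL4 fusion were measured by RT-PCR and capillary electrophoresis. Increases over DMSO were fitted.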

Assay [13] concerns the target Nuclear receptor subfamily 1 group I member 3 (Homo sapiens) (UniProt Q14994). Briefly: ATG_CAR_TRANS: Attagene TRANS-FACTORIAL HepG2 Assay for human Constitutive Androstane Receptor (CAR) (AID 2282969; active means hit-call score of the fitted dose curve at least 0.9, where 1 is the maximum;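 further: activators raise reporter mRNA above DMSO so AC50 marks induction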). The following applies: HepG2 Attagene TRANS-FACTORIAL CAR reporter. In short, it runs like this:
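Transiently transfected HepG2, multiplex TRANS reporters (CAR-Gal4 chimera driving GAL4-UAS reporter). 24 h dosing. Readout: reporter transcript by RT-PCR + capillary electrophoresis, fluorescence intensity; positive direction vs DMSO.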

Assay [14] is described as follows: ATG_M_19_TRANS: Attagene TRANS-FACTORIAL HepG2 Assay for M19 Transcription Factor (Internal Marker) (AID 2282974; active means hit-call score of the fitted dose curve at least 0.9, where 1 is the maximum). The settings on record: HepG2 Attagene TRANS-FACTORIAL M19 internal marker reporter. In short, it runs like this: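 Multiplexed TRANS format: HepG2 liver cells bearing transient GAL4-UAS reporter units, chemical treatment 24 h, reporter transcripts quantified by RT-PCR plus capillary electrophoresis. DMSO defines baseline.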

A short description of assay [15]: ATG_GAL4_TRANS: Attagene TRANS-FACTORIAL HepG2 Assay for GAL4 (Internal Marker) (AID 2282976; active means hit-call score of the fitted dose curve at least 0.9, where 1 is the maximum). The settings on record: HepG2 Attagene TRANS GAL4 internal marker reporter. In short, it runs like this:
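Liver HepG2 line bearing multiplexed GAL4-UAS reporter constructs; 24 h chemical treatment. Transcripts were quantified as fluorescent fragments on capillary electrophoresis after RT-PCR and HpaI cut, with activity fitted upward from DMSO.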

For assay [16], the target named is Estrogen receptor (Homo sapiens) (UniProt P03372). Description: ATG_ERa_TRANS: Attagene TRANS-FACTORIAL HepG2 Assay for human Estrogen Receptor alpha (ERa) (AID 2282970; active means hit-call score of the fitted dose curve at least 0.9, where 1 is the maximum). The following applies: HepG2 Attagene TRANS ERa GAL4 reporter, mRNA. The procedure, abridged:
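Signal derives from fluorescence of labelled reporter PCR fragments separated by capillary electrophoresis. HepG2 cells transiently carrying multiple GAL4-UAS reporter units were treated 24 hours, and induction above DMSO baseline was fitted as activity.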

The target of assay [17] is X-box-binding protein 1 (Homo sapiens) (UniProt P17861). Description: ATG_Xbp1_CIS: Attagene CIS-FACTORIAL HepG2 Assay for human X-box Binding Protein 1 (XBP1) (AID 2282972). The following applies: HepG2 XBP1 cis-element reporter, Attagene multiplex; actives raise or lower the signal. In short, it runs like this: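 Reporter transcripts were quantified by RT-PCR with fluorescent primer extension and capillary electrophoresis after 24 h chemical exposure. Cells: transiently transfected HepG2 carrying cis-regulated reporter constructs; data fitted bidirectionally relative to DMSO.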

Assay [18] can be described thus: ATG_PPRE_CIS: Attagene CIS-FACTORIAL HepG2 Assay for human Peroxisome Proliferator-activated Response Element (PPRE) (AID 2282958). The settings on record: HepG2 PPRE cis-element reporter, Attagene transcription factor profiling; actives raise or lower the signal. In short, it runs like this: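 DMSO served as negative control and baseline for bidirectional curve fitting. Signal came from PPRE-regulated reporter mRNA in HepG2 cells, measured 24 h post-dosing by RT-PCR, 6-FAM primer extension and capillary electrophoresis.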

In PubChem BioAssay (EPA / NIEHS) one finds outcome and AC50 data, which are given here for 6 compounds.

Records with an inconclusive call do not appear. Active and inactive are the calls of the source. How the source made its calls, unless noted: active means hit-call score of the fitted dose curve at least 0.9, where 1 is the maximum; inactive means score below 0.9.

X-box-binding protein 1 (Homo sapiens), sequence (P17861 whole entry, looked up): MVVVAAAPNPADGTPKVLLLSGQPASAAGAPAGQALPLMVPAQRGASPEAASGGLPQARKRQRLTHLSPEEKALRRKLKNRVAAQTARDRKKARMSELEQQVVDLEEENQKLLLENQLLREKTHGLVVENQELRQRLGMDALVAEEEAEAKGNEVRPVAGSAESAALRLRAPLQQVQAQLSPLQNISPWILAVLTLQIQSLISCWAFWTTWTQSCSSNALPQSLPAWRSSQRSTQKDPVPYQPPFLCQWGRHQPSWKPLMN
Transcription factor Sp1 (Homo sapiens), sequence (P08047 whole entry, looked up): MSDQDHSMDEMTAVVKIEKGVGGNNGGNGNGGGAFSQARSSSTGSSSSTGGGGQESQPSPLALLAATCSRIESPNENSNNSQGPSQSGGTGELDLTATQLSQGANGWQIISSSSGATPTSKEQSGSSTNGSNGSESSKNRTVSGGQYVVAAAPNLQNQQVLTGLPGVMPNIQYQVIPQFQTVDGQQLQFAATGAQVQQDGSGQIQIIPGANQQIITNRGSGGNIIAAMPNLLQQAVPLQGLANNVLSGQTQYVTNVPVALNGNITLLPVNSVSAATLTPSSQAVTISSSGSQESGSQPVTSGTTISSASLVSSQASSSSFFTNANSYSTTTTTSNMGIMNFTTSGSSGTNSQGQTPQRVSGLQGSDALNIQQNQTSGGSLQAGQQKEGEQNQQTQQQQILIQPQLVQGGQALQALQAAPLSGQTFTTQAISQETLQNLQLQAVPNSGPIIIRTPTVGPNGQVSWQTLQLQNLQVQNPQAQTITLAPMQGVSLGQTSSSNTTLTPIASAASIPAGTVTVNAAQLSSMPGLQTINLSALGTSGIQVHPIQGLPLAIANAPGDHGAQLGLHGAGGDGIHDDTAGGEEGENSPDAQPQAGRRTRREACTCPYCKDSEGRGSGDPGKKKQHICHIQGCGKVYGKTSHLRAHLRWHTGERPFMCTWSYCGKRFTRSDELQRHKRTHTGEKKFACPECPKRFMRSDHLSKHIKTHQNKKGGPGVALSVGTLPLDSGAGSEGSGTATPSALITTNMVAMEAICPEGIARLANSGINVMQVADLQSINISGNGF
Signal transducer and activator of transcription 3 (Homo sapiens), sequence (P40763 whole entry, looked up, the tested form may be a part): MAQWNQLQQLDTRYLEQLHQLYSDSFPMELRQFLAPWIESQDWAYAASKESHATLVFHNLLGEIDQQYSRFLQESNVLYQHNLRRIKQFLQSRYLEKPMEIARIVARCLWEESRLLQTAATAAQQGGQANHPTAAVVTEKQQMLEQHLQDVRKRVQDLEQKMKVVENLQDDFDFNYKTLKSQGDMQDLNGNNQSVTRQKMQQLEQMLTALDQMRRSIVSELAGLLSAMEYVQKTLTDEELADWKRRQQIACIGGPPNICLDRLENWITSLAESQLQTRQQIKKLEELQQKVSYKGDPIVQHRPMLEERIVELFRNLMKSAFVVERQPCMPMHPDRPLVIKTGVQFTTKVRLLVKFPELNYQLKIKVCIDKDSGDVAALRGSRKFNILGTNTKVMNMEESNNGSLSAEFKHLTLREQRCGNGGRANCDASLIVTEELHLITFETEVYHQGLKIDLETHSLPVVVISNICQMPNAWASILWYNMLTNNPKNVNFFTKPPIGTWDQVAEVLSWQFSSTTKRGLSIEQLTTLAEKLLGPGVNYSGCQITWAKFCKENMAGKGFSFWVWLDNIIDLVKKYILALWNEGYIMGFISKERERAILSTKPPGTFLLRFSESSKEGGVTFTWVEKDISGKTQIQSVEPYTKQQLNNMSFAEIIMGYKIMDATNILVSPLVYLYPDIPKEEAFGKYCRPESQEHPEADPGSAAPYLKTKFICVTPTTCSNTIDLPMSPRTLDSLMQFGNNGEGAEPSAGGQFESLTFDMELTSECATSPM
Glucocorticoid receptor (Homo sapiens), sequence (P04150 whole entry, looked up, the tested form may be a part): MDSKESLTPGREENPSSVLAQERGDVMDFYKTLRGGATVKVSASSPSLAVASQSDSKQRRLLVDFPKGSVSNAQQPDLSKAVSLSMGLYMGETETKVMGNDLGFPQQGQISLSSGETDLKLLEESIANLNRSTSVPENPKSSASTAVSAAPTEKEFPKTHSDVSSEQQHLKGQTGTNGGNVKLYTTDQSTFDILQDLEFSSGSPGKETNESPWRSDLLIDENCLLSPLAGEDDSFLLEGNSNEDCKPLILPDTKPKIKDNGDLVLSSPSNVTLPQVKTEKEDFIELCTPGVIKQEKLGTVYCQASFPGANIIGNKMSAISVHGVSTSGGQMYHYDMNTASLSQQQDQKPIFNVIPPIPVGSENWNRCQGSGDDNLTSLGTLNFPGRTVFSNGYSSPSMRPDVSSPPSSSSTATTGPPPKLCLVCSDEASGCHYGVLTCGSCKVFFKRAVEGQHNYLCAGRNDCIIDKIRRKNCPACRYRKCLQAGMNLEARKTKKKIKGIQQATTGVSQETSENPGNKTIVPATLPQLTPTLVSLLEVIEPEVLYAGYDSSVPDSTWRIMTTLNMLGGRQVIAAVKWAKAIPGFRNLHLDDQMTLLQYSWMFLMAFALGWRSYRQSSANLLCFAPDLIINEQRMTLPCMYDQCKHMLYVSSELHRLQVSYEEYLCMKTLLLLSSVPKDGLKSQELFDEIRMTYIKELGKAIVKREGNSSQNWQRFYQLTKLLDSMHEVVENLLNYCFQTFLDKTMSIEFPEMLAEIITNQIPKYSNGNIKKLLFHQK
Bile acid receptor (Homo sapiens), sequence (Q96RI1 whole entry, looked up, the tested form may be a part): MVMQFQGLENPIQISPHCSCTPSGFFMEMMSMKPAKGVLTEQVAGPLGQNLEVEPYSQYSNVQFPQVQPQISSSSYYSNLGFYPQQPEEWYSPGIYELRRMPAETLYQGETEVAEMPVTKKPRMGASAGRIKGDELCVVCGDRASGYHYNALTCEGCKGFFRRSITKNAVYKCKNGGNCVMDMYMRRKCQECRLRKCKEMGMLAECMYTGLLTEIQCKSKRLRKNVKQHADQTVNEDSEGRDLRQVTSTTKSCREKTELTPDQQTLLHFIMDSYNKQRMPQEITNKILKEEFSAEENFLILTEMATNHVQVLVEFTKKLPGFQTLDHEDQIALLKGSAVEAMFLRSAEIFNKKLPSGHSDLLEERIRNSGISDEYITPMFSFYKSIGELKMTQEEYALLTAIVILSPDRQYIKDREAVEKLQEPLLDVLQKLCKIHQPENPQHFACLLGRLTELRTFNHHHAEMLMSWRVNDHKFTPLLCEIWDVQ
Nuclear receptor subfamily 1 group I member 3 (Homo sapiens), sequence (Q14994 whole entry, looked up, the tested form may be a part): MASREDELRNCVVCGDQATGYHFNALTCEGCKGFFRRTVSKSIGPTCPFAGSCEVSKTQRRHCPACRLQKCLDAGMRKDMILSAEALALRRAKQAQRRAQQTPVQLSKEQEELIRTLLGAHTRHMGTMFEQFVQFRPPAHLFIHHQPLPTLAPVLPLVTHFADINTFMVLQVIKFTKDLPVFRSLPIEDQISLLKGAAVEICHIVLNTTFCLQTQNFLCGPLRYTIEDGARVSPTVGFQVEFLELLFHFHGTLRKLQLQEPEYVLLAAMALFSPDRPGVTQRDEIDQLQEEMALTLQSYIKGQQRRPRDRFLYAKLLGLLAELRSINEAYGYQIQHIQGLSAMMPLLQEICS
Estrogen receptor (Homo sapiens), sequence (P03372 whole entry, looked up, the tested form may be a part): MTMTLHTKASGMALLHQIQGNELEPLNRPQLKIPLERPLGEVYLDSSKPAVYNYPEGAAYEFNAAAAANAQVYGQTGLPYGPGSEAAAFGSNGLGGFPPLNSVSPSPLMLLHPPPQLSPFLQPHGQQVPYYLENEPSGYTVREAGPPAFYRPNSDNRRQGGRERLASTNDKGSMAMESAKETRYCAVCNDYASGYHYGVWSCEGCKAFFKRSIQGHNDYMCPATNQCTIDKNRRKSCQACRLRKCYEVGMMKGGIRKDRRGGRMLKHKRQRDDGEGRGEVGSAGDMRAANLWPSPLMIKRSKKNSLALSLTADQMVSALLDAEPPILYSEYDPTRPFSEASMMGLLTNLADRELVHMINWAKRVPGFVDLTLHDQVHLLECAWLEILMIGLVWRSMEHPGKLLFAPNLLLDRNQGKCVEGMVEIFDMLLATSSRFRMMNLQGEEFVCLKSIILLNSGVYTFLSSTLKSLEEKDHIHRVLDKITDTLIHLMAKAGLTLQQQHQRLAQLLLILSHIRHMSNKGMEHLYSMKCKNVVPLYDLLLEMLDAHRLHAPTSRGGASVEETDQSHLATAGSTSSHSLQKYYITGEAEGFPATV

As for `Nc1nc(Cl)nc2c1ncn2[C@H]1C[C@H](O)[C@@H](CO)O1`, the compound was called inactive in [1], in assay [2], in [3], in [4], in [5] and in [6]. Moreover, the outcome in assay [7], in [8], in assay [9], in [10], in assay [11] and in assay [12] was inactive.
`Cc1cc(Cc2ccc(N)c(C)c2)ccc1N`: the call in assay [1], in assay [2], in assay [3], in [5], in assay [6] and in assay [7] was inactive. The result in assay [8], in assay [9], in [13], in [14], in assay [15] and in assay [11] was inactive. Moreover, the result in assay [12] was inactive. For the same compound, the AC50 (as a rule, the midpoint of the concentration-response curve, whichever way the signal moves) in assay [4] was 12.9 µM (active).
Turning to `NCCOCCOCCN`, the outcome in [1], in assay [2], in [3], in assay [4], in assay [5] and in assay [6] was inactive. The compound was called inactive in [7], in [8], in [9], in assay [10], in [13] and in assay [14]. For the same compound, the compound was called inactive in [11].
For the compound `CCCCc1nc2cccnc2n1Cc1ccc(-c2ccccc2-c2nnn[nH]2)cc1`, the compound was classed as inactive in assay [1], in [2], in assay [3], in assay [5], in [6] and in [7]. Besides, the compound was called inactive in [8], in assay [9], in [10], in [13], in assay [16] and in assay [17]. For the same compound, the compound was classed as inactive in assay [14], in assay [11] and in [12].
On to `CC(=O)O`, for which the call in [2], in assay [3], in [4], in assay [5], in assay [6] and in assay [7] was inactive. In addition, the compound was called inactive in assay [8], in [9], in assay [17] and in assay [14].
Regarding `C/C=C/c1ccc(OC)cc1`, the compound was called inactive in assay [18], in assay [1], in assay [2], in assay [3], in assay [5] and in assay [6]. The compound was called inactive in assay [7], in assay [8], in [9], in assay [17] and in assay [14].
